Results reported in PubChem BioAssay (Tox21).
Inconclusive results are not listed. Entries that show only a call come without a potency. Calls of active or inactive are those of the source. Calls follow the shape of the dose curve; as a rule, active = well fitted curve in the direction sought with a large enough effect in the repeat runs; inconclusive = weak or mixed curves; inactive = no such curve, though single readings can be large; an effect the other way counts as inactive or inconclusive.

Experiments:
[1] = qHTS assay to identify small molecule antagonists of the glucocorticoid receptor (GR) signaling pathway - cell viability counter screen (AID 720693); also: nearly all actives have a fitted effect of over 55% in size
[2] = qHTS assay for identifying genotoxic compounds that show differential cytotoxicity against isogenic chicken DT40 cell lines with known DNA damage response pathways - wild type cell line (AID 743012); also: nearly all actives have a fitted effect of over 60% in size; also: potency is read from the fitted curve at half-maximal effect
Summary of the method: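 Endpoint: CellTiter-Glo luminescence, 30 min RT. Cells: wild type DT40, 300/well. Exposure: compounds in DMSO, 40 h, 37 C/5% CO2, after ~0.5 h pre-incubation.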

[3] = qHTS assay for identifying genotoxic compounds that show differential cytotoxicity against isogenic chicken DT40 cell lines with known DNA damage response pathways - Rev3 mutant cell line (AID 743014); also: nearly all actives have a fitted effect of over 55% in size; also: potency is read from the fitted curve at half-maximal effect
[4] = qHTS assay for identifying genotoxic compounds that show differential cytotoxicity against isogenic chicken DT40 cell lines with known DNA damage response pathways - Rad54/Ku70 mutant cell line (AID 743015); also: nearly all actives have a fitted effect of over 60% in size; also: potency is read from the fitted curve at half-maximal effect
[5] = qHTS assay to identify small molecule antagonists of the androgen receptor (AR) signaling pathway - cell viability counter screen (AID 743033; also: nearly all actives have a fitted effect of over 45% in size)
[6] = qHTS assay to identify small molecule antagonists of the androgen receptor (AR) signaling pathway using the MDA cell line - cell viability counter screen (AID 743041; also: nearly all actives have a fitted effect of over 45% in size)
Summary of the method: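 Using the breast carcinoma line MDA-kb2 AR-luc, test chemicals were co-incubated with R1881 for 16 h; CellTiter-Fluor reagent, added at 15.5 h, provided a fluorescence measure of live cells.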

SMILES | Potency [1] | Potency [2] | Potency [3] | Potency [4] | outcome [5] | outcome [6]
CCC1Nc2cc(Cl)c(S(N)(=O)=O)cc2S(=O)(=O)N1 (configuration not stated) | inactive | inactive | inactive | inactive | inactive | inactive
CCCC(C)CC (configuration not stated) | inactive | inactive | inactive | inactive | inactive | inactive
O=C(O)CCNC(=O)c1ccccc1 | inactive | inactive | inactive | inactive | inactive | inactive
CC(C)(c1ccc(Oc2ccc3c(c2)C(=O)OC3=O)cc1)c1ccc(Oc2ccc3c(c2)C(=O)OC3=O)cc1 | inactive | inactive | inactive | inactive | inactive | inactive
C=C[C@@H](C)CCC=C(C)C | inactive | inactive | inactive | inactive | inactive | inactive
CCC(=O)c1ccc(O)cc1 | inactive | inactive | inactive | inactive | inactive | inactive
CCNC(=O)NCCCOc1cccc(CN2CCCCC2)c1 | inactive | inactive | inactive | inactive | inactive | inactive
OCCCCCCCl | inactive | inactive | inactive | inactive | inactive | inactive
FC(F)(F)c1ccc(Cl)cc1Cl | inactive | inactive | inactive | inactive | inactive | inactive
CCc1nccnc1C | inactive | inactive | inactive | inactive | inactive | inactive
O=C1OC(=O)c2ccccc21 | inactive | inactive | inactive | inactive | inactive | inactive
Cc1c(C(C)C)c(=O)n(-c2ccccc2)n1C | inactive | inactive | inactive | inactive | inactive | inactive
CNCc1ccccc1 | inactive | inactive | inactive | inactive | inactive | inactive
CCOC(=O)CC#N | inactive | inactive | inactive | inactive | inactive | inactive
O=c1[nH]c(=O)c2[nH]c(=O)[nH]c2[nH]1 | inactive | inactive | inactive | inactive | inactive | inactive
CC(C)CCCC(C)CC=O (configuration not stated) | inactive | inactive | inactive | inactive | inactive | inactive

SMILES | Potency [1] | Potency [2] | Potency [3] | Potency [4] | outcome [5] | outcome [6]
CC(C)CCC(=O)CCC(C)C | inactive | 68.6 µM (active) | 68.6 µM (active) | 61.1 µM (active) | inactive | inactive
C=C(C)C(=O)OC | inactive | inactive | inactive | inactive | inactive | inactive
CCC1COC(=O)O1 (configuration not stated) | inactive | inactive | inactive | inactive | inactive | inactive
O=C(/C=C/c1ccccc1)NCCO | inactive | inactive | inactive | inactive | inactive | inactive
Cc1cccc(NC(=S)N(C)C)c1 | inactive | inactive | inactive | inactive | inactive | inactive
CC(=O)OCCCc1ccccc1 | inactive | inactive | inactive | inactive | inactive | inactive
CC(CC(=O)O)CC(C)(C)C (configuration not stated) | inactive | inactive | inactive | inactive | inactive | inactive
CC(C)(CO)[C@@H](O)C(=O)NCCCO | inactive | inactive | inactive | inactive | inactive | inactive
O=S(=O)(O)CCO | inactive | inactive | inactive | inactive | inactive | inactive
CCCCCCCC/C=C\CCCCCCCC(=O)OC[C@@H](O)[C@H]1OC[C@H](O)[C@H]1O | inactive | inactive | inactive | inactive | inactive | inactive
COCCOCCOCCOC | inactive | inactive | inactive | inactive | inactive | inactive
CCCCC(=O)N(C)C | inactive | inactive | inactive | inactive | inactive | inactive
CC(C)COC(=O)CC(C(=O)OCC(C)C)S(=O)(=O)O (configuration not stated) | inactive | inactive | inactive | inactive | inactive | inactive
C=COCCOCCOC=C | inactive | inactive | inactive | inactive | inactive | inactive
CCCCOC(=O)[C@@H](C)Oc1ccc(Oc2ccc(C(F)(F)F)cn2)cc1 | inactive | inactive | inactive | inactive | inactive | inactive
O=C1CC[C@H](C(=O)N2CCCCC2)N1 | inactive | inactive | inactive | inactive | inactive | inactive
